SW480 rereplic = A quantitative high throughput screen for small molecules that induce DNA re-replication in SW480 colon adenocarcinoma cells; SW480 DNA re-replication, Hoechst DNA content imaging, 48 h; Potency, µM (doses to about 46.1 µM), for the others: at the top dose re-replication activation, actives largely listed as activators; 340,000 tested, 1.8% active; AID 624297, 2012; further: % of control where 0% means no effect; nearly all actives have a fitted effect of over 55% in size
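SW480 cells exposed to compounds for 48 hr at 37 C, 5% CO2, then Hoechst-stained 40 min. Nuclear DNA content imaged by fluorescence scanning (405 nm excitation, 500-530 nm emission); re-replication scored as increased high-intensity nuclei.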
KB-3-1 cytotox = qHTS assay for MDR1-selective chemotherapeutics: Primary screen using the parental adenocarcinoma cell KB-3-1 | KB-3-1 viability, CellTiter-Glo ATP luminescence, 72 h | Potency, µM (highest dose often 46.1 µM), actives largely listed as cytotoxic | 400,000 tested, 1.4% active; further: on the % scale 0 is the no-effect control and ±100 the full control effect; nearly all actives have a fitted effect of over 60% in size
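Cytotoxicity measured as CellTiter-Glo luminescence after 72 h at 37 C. Compound titrations were pinned onto drug-naive KB-3-1 parental adenocarcinoma cells grown in DMEM with 10% FBS, and normalized data fitted to concentration-response curves.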
KB-V1 MDR tox = qHTS assay for MDR1-selective chemotherapeutics: Primary screen using the drug-selected MDR subline cells KB-V1; 400,000 tested, 3.4% active; AID 1347076, 2019; Potency, µM (doses to about 46.1 µM), actives largely listed as cytotoxic; KB-V1 MDR cells viability, CellTiter-Glo, 72 h; further: on the % scale 0 is the no-effect control and ±100 the full control effect; nearly all actives have a fitted effect of over 60% in size
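qHTS viability screen in drug-selected KB-V1 MDR cells: 72 h compound treatment at 37 degrees C, ATP luminescence end point.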
MCF10A rerep = A quantitative high throughput screen for small molecules that induce DNA re-replication in MCF 10a normal breast cells; MCF 10A DNA re-replication, Hoechst nuclear intensity, 48 h; Potency, µM (highest dose often 46.1 µM), for the others: at the highest dose activity, positive = re-replication, most hits filed as activators; 350,000 tested, 2.9% active; further: % of control where 0% means no effect; nearly all actives have a fitted effect of over 50% in size
HT1080 IDH1KD tx = qHTS for induction of synthetic lethality in tumor cells producing 2HG: qHTS for the HT-1080-IDH1KD cell line | HT-1080 IDH1 knockdown viability, ATP luminescence, 48 h | AID 686971, 2013 | Potency, µM (highest dose often 46.1 µM), for the others: at the top dose activity, negative = toxicity, actives largely listed as cytotoxic | 360,000 tested, 2% active;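 further: 0% = DMSO wells and -100% = cell-free medium wells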
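Viability of IDH1-knockdown HT-1080 fibrosarcoma cells was assessed by CellTiter-Glo after 48 h at 37 °C with titrated compound; concentration-effect curves were classified by fit quality and response size.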
HT1080NT lethal = qHTS for induction of synthetic lethality in tumor cells producing 2HG: qHTS for the HT-1080-NT fibrosarcoma cell line; HT-1080-NT fibrosarcoma viability, CellTiter-Glo ATP luminescence, 48 h; Potency, µM (series often up to 46.1 µM), without a hit: top-dose activity, negative = less viability, usual class: cytotoxic; 360,000 tested, 1.6% active;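 further: NT is the 2HG producing partner of a matched IDH1 knockdown line; 0% = DMSO-treated cells and -100% = media-only wells without cells; nearly all actives have a fitted effect of over 55% in size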
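750 cells/well, RPMI + 5% FBS; 2 h settle, compound pin-transfer, 48 h at 37 degrees C. CellTiter-Glo 10 min RT, luminescence. Normalized to DMSO and media-only wells.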
* hit, by the source's call; i = inactive; ? = inconclusive; . = no result given; [ ] = dose if it differs, or a comment. Most compounds without a hit are left out; they make up all but 7.9% or so of the library. The call rests on the fitted dose curve; in most records, active means well fitted curve in the direction sought with a large enough effect; inconclusive means small, poorly fitted or top-dose-only effect, or another doubt; inactive means no such curve, though single readings can be large; an effect the other way counts as inactive or inconclusive. Potency means the concentration at half of the fitted maximal effect.

SMILES	SW480 rereplic	KB-3-1 cytotox	KB-V1 MDR tox	MCF10A rerep	HT1080 IDH1KD tx	HT1080NT lethal
CS(=O)(=O)N(CC(=O)Nc1ccc(Br)cc1)C1CCCCC1	20%	23µM*	?	11%	?	?
Cc1cc(NC(=O)c2ccc(C)s2)n(-c2nc3ccccc3[nH]2)n1	1%	i	i	5%	0%	-7%
COc1ccc(C(C)=O)cc1Cn1c(C)c(C(=O)NCc2cccc(C(F)(F)F)c2)sc1=O	.	?	18µM*	.	?	-19%
CN(C)c1cc[n+](CC(=O)c2ccc(-c3ccccc3)cc2)cc1	4%	?	i	10%	16µM*	8.2µM*
O=C(NC1CCCN(Cc2ccc(Cl)cc2)C1)c1cnc2ccccn2c1=O (stereo not given)	1%	.	.	11%	-17%	-6%
Cc1cc(NC(=O)c2ccccc2F)n(-c2nc3ccccc3[nH]2)n1	5%	?	15µM*	?	-18%	?
COc1ccccc1NC(=O)Nc1nc(C(N)CCc2ccccc2)cs1 (stereo not given)	.	i	i	.	?	23µM*
CCNS(=O)(=O)c1ccc(C(=O)OCc2cc(=O)oc3cc(OC)ccc23)cc1	?	i	i	15µM*	-8%	10%
CC[C@@H]1C(c2ccccc2)=NN(c2ccc(Br)cc2)[C@H]1C(=O)N1CCOC1=O	12%	i	i	9.2µM*	-18%	-13%
Cc1cc(C)n(-c2nc(-c3ccc(Cl)c(Cl)c3)cs2)n1	-2%	i	i	7.1µM*	13%	?
CC(C)(C)OC(=O)N[C@@H](Cc1ccccc1)c1nnc(SCC(=O)O)o1	-3%	i	i	18%	1%	-1%
COc1ccccc1/C=C/c1nc2ccccc2o1	.	?	i	.	.	.
Nc1[nH]c(C(=O)c2ccc(Br)cc2)c(-c2ccc(Br)cc2)c1C(=O)NCCc1c[nH]c2ccccc12	.	?	21µM*	.	?	?
O=C(NCc1ccco1)C1CCN(C(=O)N2CCOc3ccccc32)CC1	.	i	i	.	.	.
Clc1ccc(-c2csc(=Nc3ccccc3)n2Cc2ccc3c(c2)OCO3)cc1	.	i	i	.	.	.
CC(C)c1ccc(CC(=O)N2CCC2(C)C(=O)Nc2cnc3ccccc3c2)cc1 (stereo not given)	.	i	i	.	?	?
CCc1cnc(Nc2nc(C(N)Cc3ccc(Cl)cc3)cs2)nc1 (stereo not given)	.	i	i	.	?	21µM*
C[C@H](NC(=O)c1nc[nH]c1C(=O)NCCCCCNC(=O)OC(C)(C)C)C(=O)OC(C)(C)C	-7%	i	23µM*	10%	-19%	-13%
Cc1onc(-c2ccccc2)c1C(=O)NC(=S)NNC(=O)c1ccc(O)cc1	16%	?	i	19%	?	-15%
COc1ccc(S(=O)(=O)Nc2ccc(Cl)cn2)c(C)c1C	-2%	i	23µM*	-2%	5%	1%
Cc1ccc(CN2CC(C(=O)NNC(=O)c3ccc(F)cc3)CC2=O)cc1 (stereo not given)	8%	i	i	0%	9%	4%
CCOc1ccc2[nH]c(C(=O)N/N=C/c3ccc(OC)cc3)cc2c1	1.2µM*	1.5µM*	?	?	1.3µM*	0.92µM*
COc1ccc(-c2cc3nc(CCl)[nH]c(=O)c3s2)cc1	?	?	?	?	16µM*	16µM*
CCOc1cc(S(=O)(=O)NCCc2ccc(OC)c(OC)c2)c(OCC)cc1-n1cnnn1	0%	i	i	13%	12%	5%
COc1c(C)cc(C(O)c2ncc(-c3ccccc3C(F)(F)F)[nH]2)cc1C (stereo not given)	.	i	18µM*	.	-15%	-16%
SMILES	SW480 rereplic	KB-3-1 cytotox	KB-V1 MDR tox	MCF10A rerep	HT1080 IDH1KD tx	HT1080NT lethal
C[C@]12c3[nH]c4cc(-c5ccco5)ccc4c3CCN1C(=O)[C@@H](CC(=O)NCCN1CCOCC1)C[C@@H]2C(=O)N1CCOCC1	?	i	?	4%	5%	0%
CCCC1=Nc2cc(C(=O)NCc3ccc(OC)cc3)ccc2Sc2ccc(C)cc21	.	i	?	.	.	.
CC1CC(C)CN(CCCNC(=O)c2ccc3c(c2)N(Cc2ccccc2)C(=O)c2ccccc2S3=O)C1 (stereo not given)	?	i	i	12µM*	-15%	-1%
Nc1nc(CN2CCN(c3ccccc3F)CC2)nc(Nc2ccc3c(c2)OCCO3)n1	40%	?	9.2µM*	?	-19%	-4%
CCOc1ccc(C(=O)CCC(=O)N(CC)CC(=O)NCc2ccc(Cl)cc2)cc1	3%	i	?	8%	-1%	4%
COc1ccc2ccc3c(c2c1)N=C[C@]1(O3)N(C)c2ccccc2C1(C)C	15µM*	i	?	18µM*	?	?
COc1cc(NC(=O)c2cc([N+](=O)[O-])ccc2NC(=O)CN2CCN(c3ccccn3)CC2)cc(OC)c1	-1%	.	.	0%	-10%	-22%
COCc1cc(CN2CCN(C)CC2)c(O)c2ncccc12	?	?	3.7µM*	?	?	?
COc1ccc(N2CCN(C(=O)Cn3cnc4sc(C)c(S(=O)(=O)N5CCC(C)CC5)c4c3=O)CC2)cc1	.	i	i	.	.	.
Cc1cc(S(=O)(=O)NCc2ccccc2)ccc1OCC(=O)NCc1ccccn1	-2%	i	?	-2%	-5%	-3%
Cn1c(=O)c2[nH]c(N=Nc3ccc(N)cc3N)nc2n(C)c1=O	-31%	i	i	-2%	2%	2%
O=C(Nc1ccc2c(c1)C(=O)OC2)c1ccccc1Cl	-30%	i	i	-20%	3%	5%
O=C(Nc1cc(Cl)ccc1Cl)N1CCN(C(=O)Nc2cc(Cl)ccc2Cl)CC1	9%	i	15µM*	11%	2%	1%
CCCCCCCCCCCCCC[N+](C)(C)Cc1ccccc1	27µM*	18µM*	i	27µM*	.	.
CC1CC(C)(C)N(C(=O)CSc2ccc(-c3ccc(F)cc3)nn2)c2ccccc21 (stereo not given)	?	i	21µM*	25%	?	?
